From PubChem BioAssay AID492993 (Johns Hopkins Ion Channel Center, 2010)
About 200 (4.1%) of roughly 4,900 compounds were called active.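 The calls were made as follows: active = thallium signal drop more than 5 SD beyond the mean of the no-compound control wells, seen in both duplicate plates; inactive = the rest.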 These entries were drawn from the full list.

target: Inward rectifier potassium channel 2 (Mus musculus) (UniProt P35561); test: mouse Kir2.1 channel inhibition, confirmation, selectivity assay for KCNK9 modulator project, cell-based, HEK293, thallium flux (AID 492993); details: Kir2.1 cells, FluxOR thallium flux fluorescence, at 10 µM; hits give high values;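 as to inhibition: signal is fluorescence rise after thallium addition divided by baseline fluorescence; plate controls were assay buffer only for no effect and full block by chlorpromazine control for full effect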
Sequence (P35561 whole entry, looked up): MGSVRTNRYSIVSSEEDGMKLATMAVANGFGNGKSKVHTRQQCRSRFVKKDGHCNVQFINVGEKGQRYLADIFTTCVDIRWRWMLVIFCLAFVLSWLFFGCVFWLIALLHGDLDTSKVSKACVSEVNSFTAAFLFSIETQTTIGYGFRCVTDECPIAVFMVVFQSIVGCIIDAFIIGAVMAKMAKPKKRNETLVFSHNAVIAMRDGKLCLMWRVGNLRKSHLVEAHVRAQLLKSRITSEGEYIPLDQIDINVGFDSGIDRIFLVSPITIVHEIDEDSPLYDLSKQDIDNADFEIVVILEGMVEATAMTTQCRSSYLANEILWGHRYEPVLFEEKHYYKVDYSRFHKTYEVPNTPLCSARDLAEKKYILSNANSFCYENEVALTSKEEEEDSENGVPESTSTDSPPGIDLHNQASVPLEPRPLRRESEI

inhibition, inactive:
COc1cccc2cc(C(C)N(CCCN3CCOCC3)C(=O)Nc3ccc(Cl)cc3)oc12 (stereo not given), O=C(Nn1c(SCc2ccc([N+](=O)[O-])cc2)nc2ccccc2c1=O)c1ccc(F)cc1, Clc1ccc(Cl)c(Oc2ccc(Oc3nc(Cl)ccc3Cl)cc2)n1, CCC(c1nnnn1Cc1ccco1)N(CCc1ccccc1)Cc1cc2cccc(C)c2[nH]c1=O (stereo not given), O=C(Nc1ccc(Cl)c(Cl)c1)N1CC=C(c2ccccc2)CC1, Fc1cccc(Cl)c1CSc1ccc(-c2ccco2)nn1, COc1ccc(CCNc2ncnc3c2nnn3Cc2ccccc2)cc1, O=C(CC(NC(=O)c1ccccc1)c1ccccc1)Nc1ccc(F)c(F)c1 (stereo not given), O=S(=O)(Nc1cccc(Oc2ccc(Cl)cc2)n1)c1ccc(F)cc1, O=C(NCCc1ccccc1)c1ccc2c(c1)N(Cc1ccccc1)CCS2, COc1cccc(OC)c1C(=O)Nc1sc2c(c1C(N)=O)CCCC2, Cc1cccc(C(=O)Nc2ccccc2N2CCN(c3ccc(F)cc3)CC2)c1, COc1cccc(-c2nn(C)c3sc(C(=O)N4CCN(c5ccccc5)CC4)cc23)c1, O=C(COC(=O)c1c2c(nc3ccccc13)CCCC2)c1ccc(Br)s1, CN(C)c1ccc(C(CNC(=O)c2ccc(F)cc2)c2c[nH]c3ccccc23)cc1 (stereo not given), C[C@@]12C(=O)N(c3cccc(Br)c3)C(=O)N1[C@H](c1ccc(Cl)cc1)[C@@H]1C(=O)N(C3CCCCC3)C(=O)[C@@H]12, CN(CCOc1ccccc1)C(=O)c1cc(COc2c(F)cccc2F)on1, CCOC(=O)CSc1nc2c(sc(=S)n2CCc2ccccc2)c(=O)n1Cc1ccco1, Cc1cc2ccccn2c1C(=O)c1cccc(S(=O)(=O)N2CCOCC2)c1, COc1cc(Cl)c(C)cc1NC(=O)CSc1nnc(-c2ccco2)n1CC(C)C, CCN(CC)S(=O)(=O)c1ccc(N(C)Cc2ccc(C(F)(F)F)cc2)nc1, O=C(COC(=O)c1ccccc1)Nc1ccccc1Sc1ccccc1, CN(C)S(=O)(=O)N1CCC(Oc2cccc(C(=O)NCCCC3CCCC3)c2)CC1, O=C(Nc1ccc(Oc2ccccc2)cc1)c1ccco1, Cc1ccc(C(=O)c2c(NC(=O)c3ccncc3)sc3c2CCCC3)cc1, CCc1cccc(C)c1N(C(=O)Cn1c(CO)nc2ccccc21)C(C)COC (stereo not given), Clc1ccc(COn2c(-c3ccc(Cl)cc3Cl)nc3ncccc32)cc1, Cc1nn(CC(=O)Nc2nc3ccccc3s2)c(C)c1[N+](=O)[O-], COc1ccc(C2CC(c3cccs3)=Nc3ccccc3S2)cc1OC (stereo not given), Cc1cccc(NC(=O)CN2CCCN(S(=O)(=O)c3ccc(Br)s3)CC2)c1, Cc1ccc(CN2CCN(/N=C/c3ccco3)CC2)c(C)c1, O=C(/C=C/NNC(=O)c1cccc(Br)c1)c1ccccc1, COc1ccc2c(c1)C(c1cccs1)=NNC(c1cccnc1)=N2, CC1(C)CC(=O)CC2(C1)NCC(c1ccccc1Cl)c1c2[nH]c2ccccc12 (stereo not given), CCOc1ccc(C2c3[nH]c4ccccc4c3CCN2Cc2cccn2-c2ncccn2)cc1 (stereo not given), CCOC(=O)c1c(NC(=O)CSc2cn(CC)c3ccccc23)sc2c1CCC2, CCOC(=O)c1c(NC(=O)CCCN2CCOCC2)sc2c1CC(C)(C)OC2, FC(F)(F)c1cc(-c2ccco2)nc(NCc2ccc(Cl)cc2)n1, COc1ccc(C2Nc3ccccc3C(=O)N2Cc2ccccc2)cc1Cn1nnc2ccccc21 (stereo not given), Cc1cccc(N2CCN(C(=O)c3cccc(S(=O)(=O)N4CCc5ccccc5C4)c3)CC2C)c1 (stereo not given), O=C1/C(=C/c2ccc3c(c2)OCO3)CCC/C1=C\c1ccc2c(c1)OCO2, COc1ccc(-c2noc(CSc3ccc(C)cc3)n2)cc1, COc1ccc(C(=O)C2CCCN(Cc3ccc4nonc4c3)C2)c(C)c1 (stereo not given), COc1cc(C(CCN2CCN(c3ccccc3)CC2)c2c(OC)cc(OC)c3ccc(=O)oc23)cc(OC)c1OC (stereo not given), Cc1c(C(=O)Nc2ccccn2)oc2ccc(Br)cc12, COc1cc(Cl)c(S(=O)(=O)N2CCN(Cc3ccc4c(c3)OCO4)CC2)cc1Cl, COc1cccc(C(=O)NCCSc2ccc(Br)cc2)c1, Cc1ccccc1N1CCN(Cc2nc(Cc3ccccc3F)no2)CC1, O=C(Nc1ccccc1[N+](=O)[O-])C1C(c2ccccc2)=C1c1ccccc1, CCC/C=C(\CCC)C(NC(=O)Cc1ccccc1)c1ccc(C(=O)OC)cc1 (stereo not given), COc1ccc(C2CC(c3cccs3)=NN2c2ccccc2)cc1 (stereo not given), Cc1ccc(S(=O)(=O)N2CCN(C(=O)COC(=O)c3c(C)cc(C)cc3C)CC2)c(C)c1, CCC(C)(C)n1nnnc1C(c1cccs1)N1CCN(c2nc3ccccc3s2)CC1 (stereo not given), COc1ccc(C(=O)NN2C(=O)C3C(c4ccccc4)C=CC(c4ccccc4)C3C2=O)cc1 (stereo not given), CC(C)(C)NC(=O)NC(=O)CN1CCC(Cc2ccccc2)CC1, Cc1cccc(NC(=O)N(Cc2cc3cc(C)cc(C)c3[nH]c2=O)CC2COCCO2)c1 (stereo not given), COc1ccc(-c2n[nH]c3c2CN(C(=O)c2ccc(F)cc2)CC3)cc1, COc1ccc(-c2nc(CCNC(=O)c3ccc(Br)o3)cs2)cc1, COc1cccc(NC(=S)N(CCc2c(C)[nH]c3ccccc23)Cc2ccco2)c1, COCCNc1cc(-c2ccccc2)nc2cc(-c3cccc(F)c3)nn12, CCCCn1ccnc1C(=O)c1cccc(S(=O)(=O)N2c3ccccc3CC2C)c1 (stereo not given), O=C(Cc1ccccc1)n1nc(-c2ccccc2)nc1NCc1ccco1, COC(=O)c1sc(-c2ccc(C(C)(C)C)cc2)cc1NC(=O)/C=C/C(=O)O

inhibition, active:
COc1ccc(CCNC(=O)c2ccccc2OCc2ccccc2)cc1 54.5%, N#Cc1nc(Cc2cccc3ccccc23)oc1NCc1ccc2c(c1)OCO2 51%
